Laboratory results taken from PubChem BioAssay (NCATS).
Records with an inconclusive call do not appear. The source made the active and inactive calls. Unless noted, calls come from the whole dose curve; as a rule, active = well fitted curve in either direction with a large enough effect (not every such curve was filed as active); inconclusive = small, poorly fitted or top-dose-only effect, or another doubt; inactive = flat fitted curve, though single readings scatter.

Key:
[1] = AP1 Signaling Pathway (AID 357);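 note: ME-180 reporter cells stimulated with EGF at its EC50 level; % is set by controls: 0 for no effect and ±100 for the full control effect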
Procedure, shortened: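 Read-out was the 460nm/530nm emission ratio (excitation 405nm) after CCF4 loading for 2.5 hours at room temperature. Cells carried an AP-1-driven beta-lactamase reporter, were stimulated with EC50 EGF plus compound for 5 hours, and AC50 values came from titrations.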

[2] = target: Cytochrome P450 1A2 (Homo sapiens) (UniProt P05177); assay: p450-cyp1a2 (AID 410; calls by dose curve;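 note: -100% = full effect of reference inhibitor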)
Sequence of Cytochrome P450 1A2 (Homo sapiens) (P05177 whole entry, looked up): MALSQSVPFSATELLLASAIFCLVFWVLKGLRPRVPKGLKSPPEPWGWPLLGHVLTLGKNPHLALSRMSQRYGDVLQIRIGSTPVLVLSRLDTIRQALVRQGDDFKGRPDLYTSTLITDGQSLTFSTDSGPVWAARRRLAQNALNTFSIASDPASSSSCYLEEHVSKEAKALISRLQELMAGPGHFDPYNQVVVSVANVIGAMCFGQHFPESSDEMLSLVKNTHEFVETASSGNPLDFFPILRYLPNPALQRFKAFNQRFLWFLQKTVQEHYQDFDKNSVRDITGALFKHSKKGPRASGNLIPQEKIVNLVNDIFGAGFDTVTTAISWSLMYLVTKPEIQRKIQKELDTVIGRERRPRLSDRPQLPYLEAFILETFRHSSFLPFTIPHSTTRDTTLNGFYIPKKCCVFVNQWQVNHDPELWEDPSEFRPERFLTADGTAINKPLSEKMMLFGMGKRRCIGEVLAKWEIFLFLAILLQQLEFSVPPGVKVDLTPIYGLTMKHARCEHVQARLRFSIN
Procedure, shortened: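 Luminescent readout of luciferin formed from Luciferin-ME by human CYP1A2; data normalized against complete inhibition by 57 uM furafylline. Enzyme 20nM, substrate 100uM at Km, 100mM KPO4 buffer, 60 min reaction at room temperature.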

[3] = NFAT Signaling Pathway (AID 444); conditions: Jurkat NFAT-bla M1, carbachol, beta-lactamase ratio, 5 h; at 17.2 µM (top of the series);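 note: carbachol stimulus at about its EC50 of 1 µM final; % is set by controls: 0 for no effect and ±100 for the full control effect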
Procedure, shortened: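 Read-out: CCF4 FRET ratio (460 nm/530 nm) after 1 h RT dye loading, used for %activity and AC50 from titration series. Cells: Jurkat NFAT-β-lactamase/M1 line, treated with compound plus 1 uM carbachol for 5 h, 37 °C.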

[4] = Stat Signaling Pathway (AID 446);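 note: ME-180 cervical cancer cells given 40 pM IL-6 alongside compound; SIE-controlled beta-lactamase reporter measured as 460/530 nm FRET emission ratio; % is set by controls: 0 for no effect and ±100 for the full control effect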
Procedure, shortened: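 ME-180 SIE-bla cells; overnight plating; cpd + IL-6 40 pM, 5 h, 37 C; LiveBLAzer 2.5 h RT; 460/530 nm emission ratio. Normalized to 300 pM IL-6 and 125 nM JAK inhibitor controls.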

[5] = target: Glucocorticoid receptor (Homo sapiens) (UniProt P04150); assay: GR-GFP Redistribution (AID 450;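 active = compounds whose dose series gives a full or clear partial fitted curve of increased nuclear translocation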; note: potency is the fitted concentration of half-maximal effect); conditions: U2OS GR-GFP nuclear translocation, laser cytometry, 2 h
Sequence of Glucocorticoid receptor (Homo sapiens) (P04150 whole entry, looked up, the tested form may be a part): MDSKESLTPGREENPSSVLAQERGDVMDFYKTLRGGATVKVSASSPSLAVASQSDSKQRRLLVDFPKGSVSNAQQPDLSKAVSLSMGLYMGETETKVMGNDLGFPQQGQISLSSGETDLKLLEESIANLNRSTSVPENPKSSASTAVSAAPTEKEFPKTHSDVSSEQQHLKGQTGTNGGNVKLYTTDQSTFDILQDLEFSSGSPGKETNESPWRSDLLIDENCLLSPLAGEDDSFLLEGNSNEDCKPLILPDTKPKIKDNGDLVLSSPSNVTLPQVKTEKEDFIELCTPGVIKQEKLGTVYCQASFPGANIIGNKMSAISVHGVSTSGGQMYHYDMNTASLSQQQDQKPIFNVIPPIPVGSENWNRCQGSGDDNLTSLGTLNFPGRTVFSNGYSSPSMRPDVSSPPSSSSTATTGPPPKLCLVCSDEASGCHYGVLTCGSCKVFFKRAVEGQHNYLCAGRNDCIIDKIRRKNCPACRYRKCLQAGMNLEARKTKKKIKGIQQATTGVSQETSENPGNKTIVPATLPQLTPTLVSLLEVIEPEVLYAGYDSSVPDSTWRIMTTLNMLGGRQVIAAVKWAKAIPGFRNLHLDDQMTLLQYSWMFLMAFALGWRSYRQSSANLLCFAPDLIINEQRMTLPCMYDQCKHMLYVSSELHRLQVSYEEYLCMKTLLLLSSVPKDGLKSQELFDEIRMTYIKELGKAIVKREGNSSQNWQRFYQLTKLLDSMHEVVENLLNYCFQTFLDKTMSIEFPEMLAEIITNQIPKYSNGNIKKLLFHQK

[6] = target: Glucocorticoid receptor (Homo sapiens) (UniProt P04150); assay: GR-EFC Redistribution (AID 451; calls by dose curve; note: potency is the fitted concentration of half-maximal effect); conditions: CHO-K1 GR-EFC translocation, beta-gal luminescence, 2 h
Procedure, shortened: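 Translocation of GR-ED fusion to nuclear EA restores b-gal, read by luminescence after 1 h room-temperature detection. Engineered CHO-K1 biosensor cells, 1,000/well, exposed 2 h at 37 C to titrations up to 46 uM final.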

[7] = target: 3',5'-cyclic-AMP phosphodiesterase 4B (Homo sapiens) (UniProt Q07343); assay: qHTS Assay for Inhibitors of PDE-IV (AID 607; active = well fitted activation curve with a large enough effect in the main read-out, with a control signal flat, not every such curve was filed as active; note: % of control where 0% means no effect)
Sequence of 3',5'-cyclic-AMP phosphodiesterase 4B (Homo sapiens) (Q07343 whole entry, looked up): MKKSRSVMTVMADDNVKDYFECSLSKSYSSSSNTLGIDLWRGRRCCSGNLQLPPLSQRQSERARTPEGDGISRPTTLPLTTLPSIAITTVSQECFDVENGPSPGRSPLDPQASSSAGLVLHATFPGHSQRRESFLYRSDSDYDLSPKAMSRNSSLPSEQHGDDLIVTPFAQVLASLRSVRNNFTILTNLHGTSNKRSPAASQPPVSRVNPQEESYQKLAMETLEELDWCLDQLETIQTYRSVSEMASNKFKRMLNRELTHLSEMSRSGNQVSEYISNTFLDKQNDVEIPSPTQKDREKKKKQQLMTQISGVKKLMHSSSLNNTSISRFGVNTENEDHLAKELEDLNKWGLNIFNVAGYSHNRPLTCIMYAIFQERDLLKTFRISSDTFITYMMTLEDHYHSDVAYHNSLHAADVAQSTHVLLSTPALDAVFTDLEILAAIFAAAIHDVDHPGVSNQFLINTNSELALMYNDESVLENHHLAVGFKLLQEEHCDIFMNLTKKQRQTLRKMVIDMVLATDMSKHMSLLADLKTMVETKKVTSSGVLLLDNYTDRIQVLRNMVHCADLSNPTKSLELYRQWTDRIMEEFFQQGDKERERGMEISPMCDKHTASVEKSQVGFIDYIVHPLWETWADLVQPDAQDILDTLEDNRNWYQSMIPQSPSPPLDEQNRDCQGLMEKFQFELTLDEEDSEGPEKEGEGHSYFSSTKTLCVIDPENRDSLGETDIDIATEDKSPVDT
Procedure, shortened: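 ACTOne HEK293 cells carry a modified cAMP-gated CNG channel and express endogenous PDE4; plated 1000 cells/well, compounds up to 22.9 uM final. Membrane-potential dye fluorescence (ex 535/em 590) was read; parental cells received 10 uM forskolin + 100 uM RO 20-1724.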

[8] = qHTS Assay for Lipid Storage Modulators (AID 1519; calls by dose curve); conditions: Drosophila S3 cells, BODIPY lipid droplet/cell ratio, laser cytometry, cells loaded with oleic acid; for activity change, negative = inhibition: at 25.7 µM (top of the series)
Procedure, shortened: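 Cells seeded at 5,000 per well were treated with compounds over a concentration series and loaded with oleic acid (400 uM, as added). Lipid droplet fluorescence (488 nm excitation, 500-530 nm channel) was read by laser-scanning cytometry and normalized to 20 uM Triacsin C.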

[9] = target: Mitogen-activated protein kinase 10 (Mus musculus) (UniProt Q61831); assay: JNK3 AlphaScreen Assay (AID 530);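 note: kinase came from lysate of stimulated human HepG2 cells; signal reports phosphorylation of biotinylated GST-cJun 1-79 at Ser73 with 10 µM ATP; % is set by controls: 0 for no effect and ±100 for the full control effect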
Procedure, shortened: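 Compound titrations were preincubated 15 minutes at room temperature with substrate, antibody and pre-activated JNK3-containing HepG2 lysate. Reactions were started with 10 uM ATP and stopped with EDTA-containing bead buffer for AlphaScreen detection.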

[10] = target: ATP-dependent 6-phosphofructokinase (Trypanosoma brucei brucei) (UniProt O15648); assay: qHTS Assay to Find Inhibitors of T. brucei phosphofructokinase: hit validation (AID 492961; active = well fitted curve in the direction sought with a large enough effect; an effect the other way counts as inactive or inconclusive)
Sequence of ATP-dependent 6-phosphofructokinase (Trypanosoma brucei brucei) (O15648 whole entry, looked up): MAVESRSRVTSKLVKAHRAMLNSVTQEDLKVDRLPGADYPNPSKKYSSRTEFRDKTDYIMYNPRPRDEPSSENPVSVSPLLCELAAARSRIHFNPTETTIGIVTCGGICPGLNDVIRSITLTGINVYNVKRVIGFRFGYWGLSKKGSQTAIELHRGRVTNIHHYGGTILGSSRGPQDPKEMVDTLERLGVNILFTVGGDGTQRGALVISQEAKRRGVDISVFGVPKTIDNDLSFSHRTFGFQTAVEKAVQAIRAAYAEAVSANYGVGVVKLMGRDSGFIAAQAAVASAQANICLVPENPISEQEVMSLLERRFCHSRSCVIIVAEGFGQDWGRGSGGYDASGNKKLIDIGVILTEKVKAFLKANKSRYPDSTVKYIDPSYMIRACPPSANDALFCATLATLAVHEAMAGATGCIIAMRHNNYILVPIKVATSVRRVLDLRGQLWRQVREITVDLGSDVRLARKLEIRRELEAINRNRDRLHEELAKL
Procedure, shortened: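 In this biochemical qHTS validation, titrated compounds were tested against 1.25 nM PFK with 0.1 mM ATP and 0.5 mM F6P. Percent activity came from controls lacking or containing enzyme.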

[11] = target: Ubiquitin carboxyl-terminal hydrolase 1 (Homo sapiens) (UniProt O94782); assay: Inhibitors of USP1/UAF1: Pilot qHTS (AID 504865; active = well fitted curve in the direction sought with a large enough effect; an effect the other way counts as inactive or inconclusive; note: nearly all actives have a fitted effect of over 35% in size; note: potency is the fitted concentration of half-maximal effect)
Sequence of Ubiquitin carboxyl-terminal hydrolase 1 (Homo sapiens) (O94782 whole entry, looked up): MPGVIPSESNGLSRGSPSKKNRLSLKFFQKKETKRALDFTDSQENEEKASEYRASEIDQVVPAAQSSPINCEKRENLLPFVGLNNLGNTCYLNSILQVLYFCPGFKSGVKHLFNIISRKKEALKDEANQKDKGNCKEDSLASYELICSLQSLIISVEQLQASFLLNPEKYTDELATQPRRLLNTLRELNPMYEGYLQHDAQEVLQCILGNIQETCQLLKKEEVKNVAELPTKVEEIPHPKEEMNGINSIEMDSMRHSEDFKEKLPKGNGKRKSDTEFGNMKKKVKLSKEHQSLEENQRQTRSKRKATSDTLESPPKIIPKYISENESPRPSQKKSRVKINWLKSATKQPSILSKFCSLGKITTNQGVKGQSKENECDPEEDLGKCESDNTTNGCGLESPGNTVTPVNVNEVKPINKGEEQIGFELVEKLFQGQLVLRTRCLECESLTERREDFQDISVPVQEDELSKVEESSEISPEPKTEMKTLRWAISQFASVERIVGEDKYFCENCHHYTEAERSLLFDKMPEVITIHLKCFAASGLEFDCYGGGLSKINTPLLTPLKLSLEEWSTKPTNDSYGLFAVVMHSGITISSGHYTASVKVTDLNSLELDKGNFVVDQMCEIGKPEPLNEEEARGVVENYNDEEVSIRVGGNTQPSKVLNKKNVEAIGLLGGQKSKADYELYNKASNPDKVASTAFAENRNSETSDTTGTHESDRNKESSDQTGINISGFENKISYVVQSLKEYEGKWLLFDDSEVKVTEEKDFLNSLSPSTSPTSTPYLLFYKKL
Procedure, shortened: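 USP1/UAF1 complex at 1 nM preincubated 15 min at room temperature with compound, then Ub-Rho substrate added at 150 nM final. Fluorescence (480/540 nm) read kinetically in 50 mM HEPES pH 7.8, 0.5 mM EDTA, 1 mM TCEP, 0.1 mg/ml BSA, 0.01% Tween-20.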

[12] = target: Luciferin 4-monooxygenase (Photinus pyralis) (UniProt P08659); assay: Biochemical firefly luciferase enzyme assay for NPC (AID 624030; active = well fitted curve in the direction sought with a large enough effect; an effect the other way counts as inactive or inconclusive;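 note: purified P. pyralis luciferase at 10 nM with luciferin and ATP substrate; 0% = DMSO and -100% = full luciferase inhibition by PTC124 control; nearly all actives have a fitted effect of over 70% in size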)
Sequence of Luciferin 4-monooxygenase (Photinus pyralis) (P08659 whole entry, looked up): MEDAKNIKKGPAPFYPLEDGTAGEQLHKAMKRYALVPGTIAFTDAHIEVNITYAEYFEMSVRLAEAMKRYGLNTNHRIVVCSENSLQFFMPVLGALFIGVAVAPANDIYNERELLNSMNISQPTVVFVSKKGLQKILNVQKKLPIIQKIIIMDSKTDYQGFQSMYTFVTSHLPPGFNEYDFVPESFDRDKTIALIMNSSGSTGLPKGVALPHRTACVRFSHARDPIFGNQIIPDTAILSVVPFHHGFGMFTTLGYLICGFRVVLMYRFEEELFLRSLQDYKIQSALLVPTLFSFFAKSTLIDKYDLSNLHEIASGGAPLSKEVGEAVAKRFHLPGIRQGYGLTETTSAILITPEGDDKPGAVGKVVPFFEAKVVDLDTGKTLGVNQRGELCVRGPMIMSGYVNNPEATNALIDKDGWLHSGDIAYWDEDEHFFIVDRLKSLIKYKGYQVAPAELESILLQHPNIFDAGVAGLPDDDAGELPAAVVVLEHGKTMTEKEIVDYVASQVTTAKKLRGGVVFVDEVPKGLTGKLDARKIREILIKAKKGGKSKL
Procedure, shortened: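 Direct inhibition of firefly luciferase enzyme (10 nM final, 50 mM Tris Acetate) assessed by luminescence within 5 minutes. Percent activity scaled between DMSO and PTC124 positive control, with concentration-effect curves classified by fit quality and response.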

[13] = S16 Schwann cell PMP22 intronic element firefly luciferase assay (AID 624032; active = well fitted curve in the direction sought with a large enough effect; an effect the other way counts as inactive or inconclusive;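 note: plate controls were DMSO for no effect and PTC124 positive control mean for full effect; nearly all actives have a fitted effect of over 30% in size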)
Procedure, shortened: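 Luciferase reporter of PMP22 intronic-element expression in stably transfected S16 rat Schwann cells, read by ONE-Glo luminescence after 24 h compound exposure at 37 C. Activity scaled between DMSO (0%) and positive-control PTC124; concentration-effect curves quality-classified.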

[14] = qHTS profiling for inhibitors of Plasmodium falciparum proliferation (AID 504749; active = well fitted curve in the direction sought with a large enough effect; an effect the other way counts as inactive or inconclusive;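 note: 0% = DMSO vehicle and full inhibition = artemisinin control; nearly all actives have a fitted effect of over 60% in size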); conditions: P. falciparum in erythrocytes, SYBR Green DNA, 72 h, at 12.8 µM (top of the series)
Procedure, shortened: (§1)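 Infected RBCs, 0.3% parasitemia/2.5% Hct final; cpd 72 h, 37 C, 5% CO2; lysis buffer with saponin/triton/SYBR Green I, o/n RT dark; FI 485/535; norm. to artemisinin (0.29 uM) and DMSO.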

C2A = assay: as above; conditions: P. falciparum in erythrocytes, SYBR Green DNA, 72 h; series mostly up to 28.7 µM
Procedure, shortened: as §1

CP192 = assay: as above; conditions: P. falciparum in erythrocytes, SYBR Green DNA, 72 h; series mostly up to 28.7 µM
Procedure, shortened: as §1

CP262 = assay: as above; conditions: P. falciparum in erythrocytes, SYBR Green DNA, 72 h; series mostly up to 28.7 µM
Procedure, shortened: as §1

FAB9 = assay: as above; conditions: P. falciparum in erythrocytes, SYBR Green DNA, 72 h; series mostly up to 28.7 µM
Procedure, shortened: as §1

[15] = measured here: cell count channel max response
[16] = measured here: lipid channel max response

C/C=C1\C[C@H](C)[C@@](O)(CO)C(=O)OCC2=CCN3CC[C@@H](OC1=O)[C@@H]23
4.82%: max response [8, 15]
5.25%: max response [8, 16]
inactive: outcome [1] | Potency [2] | activity change, negative = inhibition [3] -20.5% | outcome [4] | Potency [5] > 20.6 µM | Potency [6] > 20.6 µM | Potency [7] | activity change, negative = inhibition [8] 0.17%

NCC[C@H](O)C(=O)N[C@H]1C[C@@H](N)[C@@H](O[C@H]2O[C@@H](CN)[C@@H](O)[C@@H](O)[C@@H]2N)[C@@H](O[C@H]2O[C@@H](CO)[C@@H](O)[C@@H]2O)[C@@H]1O
-10.6%: max response [8, 15]
-13.9%: max response [8, 16]
inactive: outcome [1] | Potency [2] | activity change, negative = inhibition [3] -14.8% | outcome [4] | outcome [9] | Potency [7] | activity change, negative = inhibition [8] -3.44% | Potency [10] | Potency [11] | Potency [12] | Potency [13] | activity, negative = inhibition ([14]; parasite line A) 12.6% | activity, negative = inhibition ([14]; parasite line B) 8.36% | Potency (C2A) | Potency (CP192) | Potency (CP262) | Potency (FAB9)

C[C@@]12CC(=O)[C@H]3[C@@H](CCC4=CC(=O)CC[C@]43C)[C@H]1CCC2=O
-10.7%: max response [8, 15]
inactive: outcome [1] | Potency [2] | activity change, negative = inhibition [3] 2.56% | outcome [4] | Potency [5] > 20.6 µM | Potency [6] > 20.6 µM | outcome [9] | Potency [7] | activity change, negative = inhibition [8] -2.03% | Potency [11]
-12.2%: max response [8, 16]

CN1C(=O)CCS(=O)(=O)[C@@H]1c1ccc(Cl)cc1
inactive: outcome [1] | Potency [2] | activity change, negative = inhibition [3] 1.85% | outcome [4] | Potency [5] > 20.6 µM | Potency [6] > 20.6 µM | outcome [9] | Potency [7] | activity change, negative = inhibition [8] -0.668% | Potency [11]
-4.45%: max response [8, 15]
-4.68%: max response [8, 16]

COP(=O)(OC)[C@@H](O)C(Cl)(Cl)Cl
2.5%: max response [8, 16]
inactive: outcome [1] | activity change, negative = inhibition [3] -11.8% | outcome [4] | Potency [5] > 20.6 µM | Potency [6] > 20.6 µM | Potency [7] | activity change, negative = inhibition [8] -2.04% | Potency [11]
5.96%: max response [8, 15]

CCN(CC)C(=O)N[C@H]1C=C2c3cccc4[nH]cc(c34)C[C@@H]2N(C)C1
inactive: outcome [1] | outcome [4] | Potency [5] > 20.6 µM | Potency [6] > 20.6 µM | outcome [9] | activity change, negative = inhibition [8] -1.39%
-15.1%: max response [8, 15]
-15.7%: max response [8, 16]
active: Potency [11] 35.5 µM
